# According to PubChem BioAssay AID1851 (National Center for Advancing Translational Sciences (NCATS), 2009):
# Among all 16,000 compounds or so, about 5,100 (32%) were called active. About 25% were inconclusive and are not listed. This is one part of the list. Unmarked numbers belong to inactive results. Calls come from the whole dose curve; as a rule, active = well fitted curve in the direction sought with a large enough effect; inconclusive = small, poorly fitted or top-dose-only effect, or effect the other way; inactive = no such curve, though single readings can be large or run the other way.
# Target: Cytochrome P450 3A4 (Homo sapiens) (UniProt P08684)
# Assay: Cytochrome panel assay with activity outcomes
# Details: recombinant CYP, pro-luciferin dealkylation, luminescence, p450-cyp3a4; series mostly up to 57.1 µM; activity, negative = inhibition: at the top concentration
# % is set by controls: 0 for no effect and ±100 for the full control effect.
# Cytochrome P450 3A4 (Homo sapiens), sequence (P08684 whole entry, looked up): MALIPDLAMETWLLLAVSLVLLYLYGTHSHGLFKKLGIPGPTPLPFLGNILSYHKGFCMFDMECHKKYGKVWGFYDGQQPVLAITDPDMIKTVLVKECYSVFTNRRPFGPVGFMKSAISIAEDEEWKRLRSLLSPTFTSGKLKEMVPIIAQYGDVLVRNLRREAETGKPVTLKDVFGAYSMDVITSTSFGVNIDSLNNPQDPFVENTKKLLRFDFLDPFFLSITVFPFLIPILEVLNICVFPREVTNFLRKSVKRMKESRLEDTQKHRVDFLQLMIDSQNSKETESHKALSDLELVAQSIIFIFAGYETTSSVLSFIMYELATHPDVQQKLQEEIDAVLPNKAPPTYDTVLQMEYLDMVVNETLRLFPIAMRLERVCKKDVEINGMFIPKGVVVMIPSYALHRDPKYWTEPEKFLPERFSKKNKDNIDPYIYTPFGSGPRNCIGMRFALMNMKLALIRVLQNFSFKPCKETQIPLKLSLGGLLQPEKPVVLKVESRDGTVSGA
SMILES,AC50,"activity, negative = inhibition"
CCOC(=O)CCCN,,-12.7% [at 11.4 µM]
CCC(C)(C)n1nnnc1C(C(C)C)N(CCCO)Cc1cc2cc(C)ccc2[nH]c1=O (centres undefined),2 µM (active),
O=C(Nc1ccc2c(c1)OCCO2)c1cc2sccc2n1Cc1ccc(F)cc1,5.01 µM (active),
N#Cc1cccc(-c2cncnc2-n2ccnc2)c1,2.51 µM (active),
CC(=O)OC[C@@H]1O[C@@H](O/N=C2/C[C@@H](O)[C@@H](O)[C@@H]3[C@@H]4C(=O)N(C[C@@H]5CCCO5)C(=O)[C@H]4CC[C@@H]23)[C@H](OC(C)=O)[C@H](OC(C)=O)[C@@H]1OC(C)=O,,-14.3% [at 11.4 µM]
CCC(C)NC(=O)c1ccccc1NC(=O)Nc1ccccc1 (centres undefined),,-20%
O=C(c1cccc(F)c1)N1CCC[C@@]2(CCN(Cc3ccncc3)C2)C1,3.16 µM (active),
CCn1c(SCC(=O)NC(=O)NCc2ccco2)nnc1-c1cccs1,1.26 µM (active),
O=C(Nc1nc2ccccc2n1Cc1ccccc1)c1ccc(COc2ccccc2[N+](=O)[O-])o1,4.47 µM (active),
CCCCCC1CCC(C(=O)NNC(=S)NCC)CC1 (centres undefined),,-1.07% [at 2.29 µM]
CCn1c(SCC(=O)NC2CCCCC2)nc2c(c1=O)SC(C)C2 (centres undefined),15.8 µM (active),
Cc1ccc(S(=O)(=O)N/N=C/c2ccc(OC3CSC3)cc2)cc1,,-21.9% [at 2.29 µM]
Cc1cc(C(=O)NCc2ccccc2)no1,,-13.3%
Cc1ccc2cc(C)c3nnc(SCC(=O)NCc4ccco4)n3c2c1,22.4 µM (active),
CC(=O)c1cc(NC(=O)c2ccccc2)c(=O)oc1/C=C/N(C)C,25.1 µM (active),
Cc1ccc(OCCCN2C(=O)C(=O)c3cccc(C)c32)cc1,15.8 µM (active),
O=C(O)c1cc(C(=O)O)nc(C(=O)O)c1,,-8.29% [at 11.4 µM]
CC(C)N=c1cc2n(-c3ccc(Cl)cc3)c3ccccc3nc-2cc1Nc1ccc(Cl)cc1,,-8.96% [at 25.6 µM]
COc1ccc(C(C(=O)NC2CCCC2)N(C(=O)c2snc(-c3ccc(F)cc3)c2N)c2ccccc2)cc1 (centres undefined),,-12% [at 2.29 µM]
CC(C)(C)n1ncc2c(=O)n(CC(=O)NCc3ccccc3Cl)cnc21,,-27.1% [at 11.4 µM]
CC(C)(Oc1ccc(Cl)cc1)C(=O)Nc1ccncc1,0.794 µM (active),
O=C(Nc1cccc(C(F)(F)F)c1)c1ccc(Cn2cc(Br)cn2)o1,,-0.795% [at 2.29 µM]
CC(=O)NCCNc1nc(-c2ccccc2C)nc2ccccc12,5.01 µM (active),
Cc1cc(SC(C)C(=O)Nc2c(C)n(C)n(-c3ccccc3)c2=O)nc2ccccc12 (centres undefined),12.6 µM (active),

SMILES,AC50,"activity, negative = inhibition"
CN1CCc2cc3c(cc2[C@@H]1[C@@H]1C(=O)Oc2c1ccc1c2OCO1)OCO3,1.26 µM (active),
CS(=O)(=O)N1CCC[C@@]2(CCN(c3ncccn3)C2)C1,,-19.1%
c1ccc2c(-c3c[nH]c4ccccc34)c3ccccc3nc2c1,8.91 µM (active),
Cc1sc2c(c1C)c(=O)n(-c1ccccc1)c1nnc(C)n21,,-6.33%
COC(=O)[C@@]1(Cc2ccccc2)[C@H]2c3cc(C(=O)N4CCCC4)n(Cc4cccc5ccccc45)c3C[C@H]2CN1C(=O)c1ccccc1,1.58 µM (active),
O=C(O)c1c2c(c(O)c3c1CN(C1CCCCC1)CO3)OCN(C1CCCCC1)C2,,-0.201% [at 11.4 µM]
O=C(CS(=O)(=O)c1cccc(Cl)c1)Nc1ccccc1Cl,6.31 µM (active),
CCOC(=O)c1c(NC(=O)CSc2nnnn2C)sc(C)c1C,14.1 µM (active),
COc1cc(Cl)c(C)cc1NC(=O)CNC(=O)Cn1cnc2ccccc2c1=O,,11.4%
NS(=O)(=O)c1cc(Cl)c(Cl)c(S(N)(=O)=O)c1,,0.288% [at 25.6 µM]
CCN(CC)C(=O)C1CC(=O)N(c2ccc(OC)cc2)C1c1ccc(OC)cc1 (centres undefined),,-28.4% [at 2.29 µM]
Cc1cccc2sc(NC(=O)C3c4ccccc4Oc4ccccc43)nc12,12.6 µM (active),
N#C[C@H]1CN[C@H](N)N[C@@H]1N,,-6.92% [at 11.4 µM]
O=C(O)CCNc1ncnc2nc[nH]c12,,-0.12% [at 11.4 µM]
Nc1nc2c(c(=O)[nH]1)N[C@H](CCNc1ccc(C(=O)O)cc1)CN2,,-0.744% [at 11.4 µM]
CCC(C)(C)n1nnnc1C(C(C)C)N(Cc1ccco1)Cc1cc2cc3c(cc2[nH]c1=O)OCO3 (centres undefined),1 µM (active),
COCCn1c(=O)c(-c2cn(C)c3ccccc23)nc2cncnc21,3.16 µM (active),
Cc1cccc(Cn2ncc(Cl)c(Cl)c2=O)c1,14.1 µM (active),
O=C(Nc1cccc(-c2nc3ncccc3o2)c1)c1sc2cc(Cl)ccc2c1Cl,,0.466%
O=C(CSCc1c(Cl)cccc1Cl)NCc1cccnc1,3.16 µM (active),
COc1ccc(NC(=O)N2CC3(CCN(S(C)(=O)=O)CC3)C2)cc1,,-25.7%
COC(=O)N1CCC2(CC1)CN(C(=O)Nc1ccccc1)C2,,-1.42%
CCc1ccc(N(C(=O)c2snc(C(N)=O)c2N)C(C(=O)NCCC(C)C)c2c[nH]c3ccccc23)cc1 (centres undefined),3.98 µM (active),
COc1ccc(CO/N=C/c2c(C)[nH]c(=O)[nH]c2=O)cc1,,-11.9%

SMILES,AC50,"activity, negative = inhibition"
CN(C)c1ccc(-c2cncnc2-n2ccnc2)cc1,2.51 µM (active),
FC(F)(F)c1ccccc1-c1cc(NCc2cccs2)ncn1,,-27.4%
Cc1ccc(-[n+]2cc(=O)o[nH]2)cc1,,-10.5% [at 11.4 µM]
Oc1[nH]c2ccccc2c1N=Nc1ccc(C(F)(F)F)cn1,,4.51%
c1ccc(C(c2ccccc2)N2CCCC3(CCNCC3)C2)cc1,1.26 µM (active),
CC(C)NC(=O)N1CC[C@@]2(CCCN(C(=O)c3cc(C(F)(F)F)cc(C(F)(F)F)c3)C2)C1,15.8 µM (active),
N#Cc1cccc(-c2nc3cnc(N4CCOCC4)nc3n(C[C@H]3CCCO3)c2=O)c1,,-0.471%
COC(=O)N1CCC2(CCN(Cc3ccccc3OC)CC2)CC1,,-11.5%
O=C(O)CCSC1=NCCN1,,-3.67% [at 11.4 µM]
Cn1c(=O)c(-c2cccs2)nc2cnc(Oc3ccccc3)nc21,,7.32%
C[C@H]1CN(S(=O)(=O)c2cccc3cnccc23)CCN1,10 µM (active),
FC(F)(F)c1ccccc1-c1nc(NC2CC2)c2ccccc2n1,3.16 µM (active),
COc1ccc2[nH]cc(CCNc3ccnc(-c4c(C)noc4C)n3)c2c1,2.51 µM (active),
Nc1nnc(CC(=O)N/N=C/c2cccc([N+](=O)[O-])c2)s1,28.2 µM (active),
O=C(CSCc1cccc(Cl)c1)NCc1ccc2c(c1)OCO2,1.12 µM (active),
COc1ccc(-c2ccc(/C=C3\C(=O)N(c4ccccc4)N=C3c3ccccc3)o2)c([N+](=O)[O-])c1,2 µM (active),
O=C(Nc1nnc(-c2ccc(Cl)cc2)o1)Nc1ccccc1Cl,,-3.31% [at 2.29 µM]
c1csc(CNc2nc(-c3ccc4c(c3)OCO4)nc3ccccc23)c1,1 µM (active),
CCN(CC)c1ccc(NC(=O)c2cnn(CC)c2)cc1,,-22%
COC(=O)[C@@]1(Cc2ccccc2)[C@@H]2C(=CC(=O)[C@H]2CC(=O)C(=O)N(C)C)CN1C(=O)c1ccccc1,7.94 µM (active),
O=[N+]([O-])c1ccc(Cl)c(/C=N/N2CCN(Cc3ccccc3)CC2)c1,,-22.6%
Cc1cc(NC(=O)c2ccc(S(=O)(=O)Nc3ccccc3)cc2)no1,,2.51% [at 2.29 µM]
COc1ccc(OCc2nnc(SCC(=O)O)n2N)cc1,,-2.75%
CC1CCc2c(C(=O)Nc3nccs3)csc2C1 (centres undefined),,-19.8% [at 11.4 µM]

SMILES,AC50,"activity, negative = inhibition"
CCCN1C(=O)C(Cc2nc3ccccc3c(=O)n2C)c2ccccc21 (centres undefined),7.94 µM (active),
NCC[C@H](N)C(=O)O,,-6.61% [at 11.4 µM]
CCN(CC)CCOC(=O)C1(c2ccc([N+](=O)[O-])cc2)CCCC1,,-25.9% [at 25.6 µM]
OCc1ccc(-c2nn(Cc3ccccc3)c3ccccc23)o1,12.6 µM (active),
N#Cc1cc2[nH]c(=O)c(=O)[nH]c2cc1[N+](=O)[O-],,-23%
CCc1cc2cc(C)c(C)cc2nc1SCC(=O)NNC(=O)c1ccco1,8.91 µM (active),
O=C(c1c[nH]c(=O)n(-c2ccccc2)c1=O)N1CCc2ccccc21,,-8.97%
NC(=O)NCc1ccc(Cl)cc1,,4.51% [at 11.4 µM]
Cc1cccc(C2NC(=O)c3c(sc(C)c3C)N2)c1O (centres undefined),12.6 µM (active),
CCOC(=O)C1=C(CN2c3ccccc3CC2C)NC(=O)NC1c1ccccc1 (centres undefined),15.8 µM (active),
O=C(NCCCN1CCCC1=O)c1ccc(CNS(=O)(=O)c2ccc(F)cc2)cc1,,-13.5% [at 11.4 µM]
COc1ccc2[nH]cc(CCNc3ccnc(-c4ccc5c(c4)OCO5)n3)c2c1,2.51 µM (active),
COc1ccc(S(=O)(=O)N(CCc2ccccc2)CC(=O)N2CCOCC2)cc1,7.08 µM (active),
C[N+]1(C)CCO[C@](O)(c2ccccc2)C1,,-8.04% [at 11.4 µM]
C=C(C)CN(CC#N)CC(=C)C,,-17.3% [at 11.4 µM]
COCCn1c(=O)c(-c2ccc(Cl)cc2)nc2cnc(OC)nc21,7.94 µM (active),
Cc1cc(O)c(C(C)C)cc1CN1CCCCC1,,-7.75% [at 11.4 µM]
CN(C)CCNS(=O)(=O)N(C)C,,-13.5% [at 11.4 µM]
Cc1nn(-c2ccccc2)c2c1C(=O)N(Cc1ccccc1)C(=O)C(C)(C)C2,,1.57% [at 2.29 µM]
Cc1c(NC(=O)CN2CCN(c3ccccc3)CC2)c(=O)n(-c2ccccc2)n1C,,-14.6%
CN(C)C(=O)c1ccc(-c2nc(N(C)Cc3ccco3)c3ccccc3n2)cc1,,-29.3%
CCOC(=O)N/N=C\c1ccc([N+](=O)[O-])o1,,-11.7% [at 2.29 µM]
